Laboratory results taken from PubChem BioAssay (NCATS).
“And” between values parts separate entries of the source, which are not always exact repeats. Equal values may be shown once. Inconclusive results are not listed. The source made the active and inactive calls. Calls come from the whole dose curve; as a rule, active = well fitted inhibition curve with a large enough effect; inconclusive = small, poorly fitted or top-dose-only effect; inactive = flat fitted curve, though single readings scatter.

How the values were obtained:
PC49 = test: qHTS profiling for inhibitors of Plasmodium falciparum proliferation (AID 504749); note: potency is the fitted concentration of half-maximal effect; conditions: P. falciparum in erythrocytes, SYBR Green DNA, 72 h; series mostly up to 28.7 µM
Outline: (§1)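 Infected RBCs, 0.3% parasitemia/2.5% Hct final; cpd 72 h, 37 C, 5% CO2; lysis buffer with saponin/triton/SYBR Green I, o/n RT dark; FI 485/535; norm. to artemisinin (0.29 uM) and DMSO.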

SC27B = test: as above; conditions: P. falciparum in erythrocytes, SYBR Green DNA, 72 h; series mostly up to 28.7 µM
Outline: as §1

TAB109 = test: as above; conditions: P. falciparum in erythrocytes, SYBR Green DNA, 72 h; series mostly up to 28.7 µM
Outline: as §1

TAB113 = test: as above; conditions: P. falciparum in erythrocytes, SYBR Green DNA, 72 h; series mostly up to 28.7 µM
Outline: as §1

W2 = test: as above; conditions: P. falciparum in erythrocytes, SYBR Green DNA, 72 h; series mostly up to 28.7 µM
Outline: as §1

KB-3-1 = test: Cytotoxic Profiling of Annotated Libraries Using Quantitative High-Throughput Screening (AID 1296008); conditions: Five cell lines viability, CellTiter-Glo ATP luminescence, 48-72 h; max response: stronger effect = lower value; note: % is set by controls: 0 for no effect and ±100 for the full control effect
Outline: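 Cytotoxicity was measured as CellTiter-Glo ATP luminescence, read after 10 min at room temperature. Compound treatment of the cells lasted 48 or 72 hr at 37 degrees Celsius in a qHTS format.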

TAB165 = test: qHTS profiling for inhibitors of Plasmodium falciparum proliferation (AID 504749); note: potency is the fitted concentration of half-maximal effect; conditions: P. falciparum in erythrocytes, SYBR Green DNA, 72 h; series mostly up to 28.7 µM
Outline: as §1

PC26 = test: as above; conditions: P. falciparum in erythrocytes, SYBR Green DNA, 72 h; series mostly up to 28.7 µM
Outline: as §1
Note: nearly all actives have a fitted effect of over 60% in size.

CC/C=C\C/C=C\C/C=C\CCCCCCCC(=O)O
inactive: Potency (PC49) | Potency (SC27B) | Potency (TAB109) | Potency (TAB113) | Potency (W2) | max response (KB-3-1) -1.86%

O=C(O[C@H]1CN2CCC1CC2)N1CCc2ccccc2[C@@H]1c1ccccc1
inactive: Potency (PC49) | Potency (SC27B) | Potency (TAB109) | Potency (TAB113) | max response (KB-3-1) 8.58%
active: Potency (W2) 1.69 µM

C[C@H]1O[C@@H](O[C@H]2[C@@H](O)C[C@H](O[C@H]3[C@@H](O)C[C@H](O[C@H]4CC[C@@]5(C)[C@H](CC[C@@H]6[C@@H]5C[C@@H](O)[C@]5(C)[C@@H](C7=CC(=O)OC7)CC[C@]65O)C4)O[C@@H]3C)O[C@@H]2C)C[C@H](O)[C@@H]1O
inactive: Potency (PC49) | Potency (SC27B) | Potency (TAB109) | Potency (TAB113) | Potency (TAB165)

OCc1ccccc1
active: Potency (W2) 5.36 µM
inactive: max response (KB-3-1) 7.88%

CCOC(=O)C1=C(COCCN)NC(C)=C(C(=O)OC)C1c1ccccc1Cl (stereo unspecified)
inactive: Potency (PC26) | Potency (PC49) | Potency (SC27B) | Potency (TAB109) | Potency (TAB113)

O=C(CCCN1CCC(C(=O)c2ccc(F)cc2)CC1)c1ccc(F)cc1
active: Potency (W2) 3.79 µM
inactive: Potency (SC27B) | Potency (TAB113) | max response (KB-3-1) 33.7%

CCN(CC)CCC(=O)N1c2ccccc2Sc2ccc(Cl)cc21
active: Potency (PC49) 11.2 µM | Potency (W2) 3.38 µM
inactive: max response (KB-3-1) 24.4%

O.O.O.O.O.O.O.O=S(=O)([O-])[O-].[Co+2]
active: Potency (PC49) 7.94 µM | Potency (SC27B) 7.94 µM | Potency (TAB109) 7.94 µM | Potency (TAB113) 6.31 µM | Potency (TAB165) 10 µM | Potency (W2) 5.36 µM
inactive: max response (KB-3-1) -0.614%

CN(C)CCC=C1c2ccccc2C(C)(C)c2ccccc21
inactive: Potency (PC49) | Potency (SC27B) | max response (KB-3-1) -19.1%
active: Potency (W2) 3.38 µM

O=P(O)(O)OP(=O)(O)O
inactive: Potency (PC49) | Potency (TAB109) | max response (KB-3-1) -8.71%
active: Potency (W2) 13.5 µM

CC(C)O
inactive: Potency (PC26) | Potency (PC49) | Potency (SC27B) | Potency (TAB109) | Potency (TAB113) | Potency (TAB165) | Potency (W2)

NC(=S)N=Nc1ccc(NN=C(N)N)cc1
inactive: max response (KB-3-1) -12.2%
active: Potency (SC27B) 11.2 µM | Potency (TAB109) 11.2 µM | Potency (TAB165) 7.94 µM | Potency (W2) 1.69 µM

COc1cc2c(cc1OC)[C@@H](Cc1cc(OC)c(OC)c(OC)c1)[N+](C)(CCCOC(=O)CC/C=C/CCC(=O)OCCC[N+]1(C)CCc3cc(OC)c(OC)cc3[C@H]1Cc1cc(OC)c(OC)c(OC)c1)CC2 (stereo partly specified)
inactive: Potency (PC49) | Potency (SC27B) | Potency (TAB109) | Potency (TAB113) | Potency (TAB165) | Potency (W2) | max response (KB-3-1) -6.45% and -2.94%

CC1CC(O)CC(C)(C)C1 (stereo unspecified)
inactive: Potency (PC49) | Potency (SC27B) | Potency (TAB109) | Potency (TAB113) | Potency (TAB165) | Potency (W2) | max response (KB-3-1) 4.01%

CC[C@H]1OC(=O)[C@H](C)[C@@H](O[C@H]2C[C@@](C)(OC)[C@@H](O)[C@H](C)O2)C(C)[C@@H](O[C@@H]2O[C@H](C)C[C@H](N(C)C)[C@@H]2O)[C@](C)(OC)C[C@@H](C)C(=O)[C@H](C)[C@@H](O)[C@]1(C)O (stereo partly specified)
active: Potency (W2) 3.79 µM
inactive: Potency (PC49) | Potency (SC27B) | Potency (TAB109) | Potency (TAB113) | Potency (TAB165) | max response (KB-3-1) -4.62%

CN1CCCC(CN2c3ccccc3Sc3ccccc32)C1 (stereo unspecified)
inactive: Potency (PC49) | max response (KB-3-1) -10.2%
active: Potency (TAB109) 11.2 µM | Potency (TAB165) 12.6 µM | Potency (W2) 3.38 µM

CSCCC(N)C(=O)O (stereo unspecified)
inactive: Potency (PC49) | Potency (SC27B) | Potency (TAB109) | Potency (TAB113) | Potency (TAB165) | Potency (W2) | max response (KB-3-1) 3.08%

NCCN
inactive: Potency (PC26) | Potency (PC49) | Potency (SC27B) | Potency (TAB109) | Potency (TAB113) | Potency (TAB165) | Potency (W2)

NC(=O)CC[C@@H]1NC(=O)[C@H](Cc2ccccc2)NC(=O)[C@H](Cc2ccc(O)cc2)NC(=O)[C@@H](N)CSSC[C@@H](C(=O)N2CCC[C@H]2C(=O)N[C@@H](CCCN=C(N)N)C(=O)NCC(N)=O)NC(=O)[C@H](CC(N)=O)NC1=O
active: Potency (W2) 8.49 µM
inactive: Potency (PC49) | Potency (SC27B) | max response (KB-3-1) 22.3% and -14.9%

C=CC[N+]1([C@H]2C[C@H]3[C@@H]4CC[C@H]5C[C@H](O)[C@@H](N6CCOCC6)C[C@]5(C)[C@H]4CC[C@]3(C)[C@H]2OC(C)=O)CCCC1
inactive: Potency (PC49) | max response (KB-3-1) 7.82%
active: Potency (TAB109) 6.31 µM | Potency (W2) 5.36 µM
